An excerpt weighted towards active compounds, which were near 4.5% of everything screened.
TPT1 inhibitor: Candida albicans TPT1 enzyme inhibitors, primary screen, biochemical, fluorescence polarization. recombinant caTPT1, FP RNA substrate dephosphorylation. inhibition, % at 5 µM. 0.81% of 300,000 active. tRNA 2'-phosphotransferase TPT1 (Candida albicans SC5314);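 active = inhibition above the mean of all tested compounds plus 3 SD, set per screening campaign, cut at about 24% in these data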;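 note: plate controls were DMSO alone for no effect and ferristatin control at 100 nM for full effect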
EBNA-1 inh: EBNA-1 DNA-binding inhibitors, primary screen, biochemical, fluorescence polarization. inhibition, % at 14.8 µM. 0.34% of 300,000 active. AID 1950, 2009; in the data active = inhibition above about 28%
Rpn11 block: Rpn11 (PSMD14) deubiquitinase inhibitors, primary screen, biochemical, fluorescence polarization, uHTS; 0.59% of 360,000 active; inhibition, % at 20 µM; 26S proteasome non-ATPase regulatory subunit 14 (Homo sapiens), O00487; human 26S proteasome, Ub4-pepOG fluorescence polarization; 20S core pre-blocked with epoxomicin;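 active = inhibition at 20 µM, scaled to each plate's controls, above about 33%, limit read from the data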
dFosB act: activators of delta FosB homodimer, primary screen, biochemical, fluorescence polarization, TAMRA-CDK5 oligo, single point. Protein FosB (Mus musculus), P13346. purified delta FosB; percent of positive-control signal above neutral wells. activation, % at 25 µM. 0.99% of 340,000 active. AID 493131, 2011;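 active = mean activation above about 17%, with every replicate also reaching it, limit read from the data, passing the limit was not always enough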
Target sequence (P13346 whole entry, looked up): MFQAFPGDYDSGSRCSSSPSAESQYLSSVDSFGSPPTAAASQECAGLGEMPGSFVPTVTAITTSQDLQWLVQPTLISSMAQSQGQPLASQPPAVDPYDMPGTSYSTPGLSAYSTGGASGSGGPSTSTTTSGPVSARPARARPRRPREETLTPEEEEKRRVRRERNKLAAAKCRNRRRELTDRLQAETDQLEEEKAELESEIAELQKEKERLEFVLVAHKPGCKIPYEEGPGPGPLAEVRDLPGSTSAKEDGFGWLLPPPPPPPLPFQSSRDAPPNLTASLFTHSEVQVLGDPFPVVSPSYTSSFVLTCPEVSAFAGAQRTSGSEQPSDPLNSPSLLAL
ZTA DNA inh: counter-screen for EBNA-1 inhibitors: inhibitors of Epstein-Barr virus ZTA | P03206 | ZTA-DNA binding, fluorescence polarization | inhibition, % at 11 µM | 0.15% of 320,000 active; in the data active = inhibition above about 33%
GRIN3A LBD mod: binders of NR3A ligand-binding domain, primary screen, biophysical, differential scanning fluorimetry, uHTS | Glutamate receptor ionotropic, NMDA 3A (GRIN3A) ligand-binding domain | NR3A LBD differential scanning fluorimetry, Tm shift; 0% = protein alone, 100% = glycine-bound protein | Tm shift relative to glycine control, % at 25 µM | 2.5% of 340,000 active | AID 1259313, 2017;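 active = melting temperature shift of at least 10% of the positive control shift, at one fixed dose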
* hit, by the source's call; u = inconclusive; x = not tested or not shown.

SMILES	TPT1 inhibitor	EBNA-1 inh	Rpn11 block	dFosB act	ZTA DNA inh	GRIN3A LBD mod
COc1ccccc1C1CCN(c2cc(O)ccc2[N+](=O)[O-])CC1	0	1	-4	-5	12	13*
NC(=O)c1ccc(N=Nc2c(O)c3ccccc3[nH]c2=O)cc1	0	-1	x	x	-3	x
COc1cccc(CN2C(=O)c3ccccc3S2(=O)=O)c1	3	-7	-11	1	4	2
COc1ccc(OC)c(NC(=O)C(C)N2c3cccc4cccc(c34)S2(=O)=O)c1 (stereo not given)	1	-1	3	-4	-4	1
CCOc1ccc(/C=C2\SC(N3CCc4ccccc4C3)=NC2=O)cc1	-2	-2	4	-12	-3	-11
COc1cc(/C=N\NC(=O)C2CC3C=CC2C3)ccc1O (stereo not given)	0	7	-2	-2	-20	-3
COc1ccc(CN2C(=O)c3ccccc3C(/C=N\OCc3ccc(F)cc3)C2=O)cc1 (stereo not given)	17	-5	4	-8	2	6
COc1cccc(C(=O)N2CCN(C(=O)C3COc4ccccc4O3)CC2)c1 (stereo not given)	-6	-1	-6	-5	-3	0
Cc1cccc(C(C)C)c1NC(=O)COC(=O)c1cccc(S(=O)(=O)N2CCc3ccccc3C2)c1	-3	14	-6	u	12	22*
C=C(CN(C)C)C(=O)c1ccc(OC2OC(COC(C)=O)C(OC(C)=O)C(OC(C)=O)C2OC(C)=O)cc1 (stereo not given)	x	x	8	21*	x	-1
COCCn1c(=NC(=O)c2cc(Cl)sc2Cl)sc2cc(S(N)(=O)=O)ccc21	1	-10	9	-6	7	28*
Cc1cccc(C(C)C)c1NC(=O)COC(=O)CN1C(=O)C2CC=CCC2C1=O (stereo not given)	3	5	-10	-8	2	1
O=C(CSc1ccc(Cl)cc1)Nc1ccc(NC(=O)c2ccco2)cc1	-4	11	0	2	5	21*
COCCN(C(=O)COC(=O)CCc1ccccc1OC)c1c(N)n(Cc2ccccc2)c(=O)[nH]c1=O	0	6	-4	-8	-4	-1
NC(=O)c1ccsc1NC(=O)COC(=O)c1cc(Cl)ccc1O	5	-3	0	-20	1	19*
CCCCCCSc1nsc(NC(=O)CCC)n1	-1	14	-1	-1	6	-10
Nc1nonc1-n1nnc(C(=O)N/N=C/c2ccccc2)c1CSc1ccccc1	0	0	5	x	3	35*
CCNc1nc(NC(C)(C)C)nc(Oc2ccc(=O)n(-c3ccccc3)n2)n1	0	0	-2	-1	-12	-1
CCOc1ccc(NC(=O)Nc2ccc3c(c2)N(C)C(=O)CS3)cc1	-4	-8	7	-1	0	18*
CN(C)c1ccc(CC(=O)N2CCCC(c3cc(C(=O)Nc4ccc(F)c(Cl)c4)no3)C2)cc1 (stereo not given)	x	x	3	x	x	x
O=C(Nc1ccc(OC(F)F)c(Cl)c1)c1cccc(OC(F)F)c1	2	-16	4	-10	-1	34*
COc1ccccc1NC(=O)CSc1nnc(C)s1	x	x	3	1	x	-1
CC(C)(C)NC(=O)COC(=O)c1ccccc1NC(=O)c1ccco1	-1	-8	0	-13	-2	1
Cc1ccc2oc(-c3ccc(NC(=O)c4cccnc4)cc3)nc2c1	3	-6	-5	-5	10	35*
O=C1/C(=C/c2ccc(C(=O)O)cc2)CCC/C1=C\c1ccc(C(=O)O)cc1	-1	3	-3	-3	61*	4
Cc1ccc(Nc2nc(NCCO)c3ccccc3n2)cc1C	-2	3	-10	32*	7	2
Cc1ccc(NC(=S)N/N=C/c2ccc([N+](=O)[O-])s2)cc1	21	-1	39	5	-11	23*
COc1ccccc1NC(=O)c1ccc(NS(=O)(=O)c2c(C)noc2C)cc1	1	-5	-3	-1	-11	-1
